Data on 68 molecules can be found in ChEMBL document CHEMBL4513216, “Probing the Open Global Health Chemical Diversity Library for Multistage-Active Starting Points for Next-Generation Antimalarials” (ACS Infect Dis, 2020).

Out of some 68,000 compounds screened, about 2,700 (4%) showed an effect of 50% or more. Shown is part of a subset that was picked to be rich in strong results.

The assay has as its system Plasmodium berghei. As to the kind of experiment: Screen against P. berghei liver stage (PbLuc), transformed with Luciferase, at 2uM. It is filed as functional, HepG2. Conditions: tested at 2 uM.
As for `CCc1cc(NCCCC2CCOC2)n2nccc2n1` (stereo not drawn), the INHIBITION is recorded as -3.6%. `O=C(c1ccco1)N1CC2(CCNCC2)c2cc(Cl)ccc21`: the INHIBITION is recorded as 34.18%.

With `CC(c1ccccc1)N(C)CC(=O)NCCC#N` (stereo not drawn), the INHIBITION is listed as 59.24%. In the case of `Fc1ccc2c(c1)C1(CCNCC1)CC2NC1CC1` (stereo not drawn) it was 21.32%. For `CC(C)c1nn(C)c(N(C)C)c1CNCc1cccnc1N(C)C`, the INHIBITION amounted to 39.54%.

Consider `CCNC(=O)CCC(=O)NC1(c2cccc(C(F)(F)F)c2)CCC1`, for which the INHIBITION came to 18.85%. As to `O=C(c1cccc(O)c1)N1CCN(Cc2nnc(C3CCC3)o2)CC1`, the INHIBITION is 1.41%.

With `CCc1n[nH]c(C2CN(C(=O)c3cscn3)CCO2)n1` (stereo not drawn), the INHIBITION is reported as -34.61%. Regarding `CSCc1ccc(C(=O)NCCCNc2ccc(C(F)(F)F)cn2)cc1`, the INHIBITION turned out to be 6.77%. Consider `Cc1noc(CCCC(=O)Nc2cc(C(F)(F)F)c[nH]c2=O)n1`, for which the INHIBITION came to -30.49%. As for `COCCN1C[C@@H]2CC[C@H]1CN(Cc1cc(=O)c3cc(C)ccc3[nH]1)C2`, the INHIBITION turned out to be -23.58%. As for `COCCN1CC2(CCOCC2)c2cc(NC(=O)C3CC=CC3)ccc21`, the figure is 26.31%; as for `CCOC(=O)c1n[nH]cc1CN1CCOC(Cc2ccc(F)cc2)C1` (stereo not drawn), -142.94%. Regarding `CCN1CCC2(COCc3c(C)nc(N4CCOCC4)nc32)C1` (stereo not drawn), the INHIBITION was -9.91%.

As to `COCC1Cn2nnc(-c3cnn(C)c3)c2CN1Cc1ccco1` (stereo not drawn), the INHIBITION is reported as 14.97%. On to `N#CC1(C(=O)N2CCN(Cc3cscn3)CC2)CCCCC1`, for which the INHIBITION is 52.17%.

Take `Cn1cnc2ccc(NC(=O)CCCn3cccn3)cc2c1=O`: the INHIBITION is 25.61%. Regarding `Cc1cccc(CN2C(=O)CCC23CCN(Cc2cccn2C)CC3)n1`, the INHIBITION is recorded as 17.39%. In the case of `Cc1nn(C)c2nc(N3CCCCC3c3ccc(F)cc3)sc12` (stereo not drawn) it was 8.3%. With `Cc1nc(-c2cc(C(=O)NCCN3CCOCC3)c3ccccn23)cs1`, the INHIBITION came to -40.36%.

As to `O=C(Cc1ccsc1)N1C[C@@H]2OCCN(c3cnccn3)[C@@H]2C1`, the INHIBITION is 21.42%. As to `COC(=O)CCn1ccc(=O)c2cc(F)ccc21`, the INHIBITION stood at -17.26%.

Take `COCC1CC2(CCN(C(=O)c3ccccc3C)CC2)CN1C(C)C` (stereo not drawn): the INHIBITION was 24.86%. In the case of `Cn1c(CN2CCCC2c2noc(C3CC3)n2)cc(=O)n(C)c1=O` (stereo not drawn) it was 12.91%; in that of `O=S(=O)(Cc1ccccc1)c1nnc(N2CCOCC2)s1`, 52.08%. As for `c1cncc(COCC2CN(Cc3ccsc3)Cc3ccnn3C2)c1` (stereo not drawn), the figure is -10.99%. As for `Cc1ccnn1CC(=O)N(C)Cc1ccc(-n2cccn2)cc1`, the figure is 18.76%.

As for `O=C(CO)N1CCOC2(CCCN(c3ncc(F)cn3)C2)C1` (stereo not drawn), the INHIBITION is listed as 14.27%. As for `Cc1nc(C(=O)N2CCN(c3ccc(Cl)c(Cl)c3)CC2)cs1`, the figure is 23.19%.

Turning to `Cc1cscc1-c1nc(C2CCOC2)no1` (stereo not drawn), the INHIBITION is given as 10.22%.

As to `CC(C)C(C)N(C(=O)c1cc2c([nH]c1=O)CCCC2=O)C1CC1` (stereo not drawn), the INHIBITION is given as 72.49%.

With `COc1ccc(F)cc1S(=O)(=O)N1CCC(Oc2ccc(Cl)cn2)CC1`, the INHIBITION came out at 54.73%. In the case of `COC(=O)c1ccc2ccn(CC3CCCCO3)c(=O)c2c1` (stereo not drawn) it was -32.35%.

Turning to `Cc1nc[nH]c1C(=O)N1CCC2(CN(C)C(=O)O2)C1` (stereo not drawn), the INHIBITION was 36.22%. In the case of `COc1ccccc1N1CCN(C(=O)COc2c(C)occc2=O)CC1` it was -24.81%; in that of `CC[C@H]1N(CC2CCOCC2)CCC[C@]12CCC(=O)N2`, 65.91%; in that of `COc1ccsc1C(=O)N1CCCC1c1c(C)nn(C)c1OC` (stereo not drawn), -11.31%.

`Cn1nc2c(cc1=O)CN(Cc1nc(-c3ccco3)no1)CC2`: the INHIBITION is reported as -0.05%. In the case of `COCC(=O)N1CCCC2(CCN(c3ccsc3)C2=O)C1` (stereo not drawn), the INHIBITION was -68.7%. As for `CCN1CC2(CCN(CC3CCCO3)CC2)OC1=O` (stereo not drawn), the figure is 6.85%; as for `CN(C)CCN1CCc2ncc(CN(C)Cc3ccco3)n2CC1`, 52.05%; as for `CC(C)(C)c1cnc(CN2CCCC2Cn2cccn2)o1` (stereo not drawn), -50.72%.

As to `CN(Cc1ccccc1F)C(=O)CS(=O)(=O)Cc1ccc(Cl)c(Cl)c1`, the INHIBITION is recorded as -10.5%. In the case of `COCCN1CCC(C(=O)N(C)CCOc2ccc(C)cc2Cl)C1` (stereo not drawn) it was -23.16%; in that of `CC(C)n1ccnc1CN1CCCN(C(=O)c2cscn2)CC1`, -28.58%; in that of `CCC(C)C(=O)Nc1ccc(CCN2CCOCC2)cc1` (stereo not drawn), 31.65%. In the case of `CC(C)N(CCC#N)C(=O)c1cnc(-c2ccc3c(c2)OCO3)s1` it was 37.87%; in that of `CSc1ccc(CN(C)Cc2noc(C(C)(C)C)n2)cc1`, 21.28%; in that of `N#Cc1ccccc1N1CCCN(C(=O)NCc2cc[nH]n2)CC1`, -13.24%. As for `Cn1nc2c(cc1=O)CN(Cc1nc(-c3ccccn3)no1)CC2`, the figure is 50.75%; as for `CN1C(=O)C2(CCN(CC3CC3)CC2)c2ccccc21`, 1.42%. Take `COC[C@@]12CCO[C@@H]1CCN(C(=O)Cc1ccccc1C)C2`: the INHIBITION amounted to 54.56%. As for `CCn1cnnc1CCNC(=O)CCNC(=O)c1ccccc1F`, the INHIBITION was found to be 52.98%. As for `NC(=O)NCC1CCCCN1Cc1nc(-c2ccco2)no1` (stereo not drawn), the figure is -3.06%. As for `c1cc(C2CCCN2CC2CC2)n[nH]1` (stereo not drawn), the figure is 13.02%; as for `Cc1nc(CN2CCCn3c(nc(Cn4cncn4)cc3=O)C2)cs1`, 37.6%; as for `COc1cc(C)nc(N2CCN(C(=O)COCC(F)(F)F)CC2)n1`, 51.21%. For the molecule `CCCn1nccc1S(=O)(=O)N1CCC2(CCCN(C(C)C)C2=O)C1` (stereo not drawn), the INHIBITION worked out at 38.67%. As for `Cc1ncsc1C(=O)NC1CCN(Cc2ccc(C(N)=O)cc2)CC1`, the figure is -2.82%. Regarding `COCCc1noc(CN2CCCc3cccc(OC)c32)n1`, the INHIBITION was -61.35%. As for `CCN(Cc1ccoc1)C(=O)NC1CCN(C(=O)OC(C)(C)C)C1` (stereo not drawn), the figure is 7.93%; as for `CCOCc1cncc2c1CCN(S(=O)(=O)c1ccccc1)C2`, -18.7%; as for `Cc1ccc(NC2CCCN(C3Cc4ccccc4C3)C2)nn1` (stereo not drawn), 3.91%. For `Cc1noc2ncc(C(=O)N3CCCC3c3ccsc3)cc12` (stereo not drawn), the INHIBITION was 60.09%.

In the case of `O=S(=O)(c1ccc2c(c1)OCCO2)N1CCC(OCc2ccccn2)C1` (stereo not drawn), the INHIBITION amounted to -26.14%. As for `O=C1NCCCCC1NC(=O)C1(c2ccccc2)CCOCC1` (stereo not drawn), the figure is -20.35%; as for `Cc1nc(CCN(C)C(=O)CN2CCCCCC2)no1`, 51.9%. As for `CCc1nnsc1C(=O)N(C)Cc1nnc2n1CCC2`, the figure is -8.74%.
